Out of some 260,000 compounds screened, about 890 (0.34%) were called active. About 1% were inconclusive and are not listed. The sample holds actives, similar compounds and a random draw of the others, so the mix is not that of the screen. Calls come from the whole dose curve; as a rule, active = well fitted activation curve with a large enough effect; inconclusive = small, poorly fitted or top-dose-only effect; inactive = no such curve, though single readings can be large or run the other way.
target: Pyruvate kinase PKM (Homo sapiens) (UniProt P14618); test: qHTS Assay for Activators of Human Muscle isoform 2 Pyruvate Kinase; conditions: purified PKM2, Kinase-Glo ATP luminescence; Potency: activation; series mostly up to 57.5 µM; activation: at the top concentration; note: nearly all actives have a fitted effect of over 55% in size
From the text: NIH Chemical Genomics Center [NCGC] Matthew G. Vander Heiden, M.D., Ph.D. [Harvard Medical School, 77 Avenue Louis Pasteur, Boston, MA 02115] MLPCN Grant: 1 R03 MH085679-01 NCGC Assay Overview: Human pyruvate kinase muscle 2 (hPK-M2) enzyme was supplied as a highly purified (>95% pure) preparation from Harvard Medical School and assayed for its ability to generate ATP from ADP using phosphoenolpyruvate (PEP) as a substrate. ATP generation was detected in a coupled reaction by luciferase-mediated luminescence, an ATP-dependent process. […] The enzyme was assayed at an intermediate level of activity to screen for both inhibitors and activators.
NCGC Assay Protocol Summary: Three uL of substrate mix (at r.t.) in assay buffer (50 mM Imidazole pH7.2, 50 mM KCl, 7 mM MgCl2, 0.01% Tween 20, 0.05% BSA) was dispensed into white solid bottom 1,536 well microtiter plates so that the final concentrations of substrates in the assay were 0.1 mM ADP and 0.5 mM PEP. 23 nL of compound were delivered by a pin tool and 1 uL of enzyme mix in assay buffer (4 degree Celsius) was added. Plates were incubated at room temperature for 1 hour. Two uL of detection mix (Kinase-Glo, Promega; at 4 degree Celsius protected from light) was added and luminescence read by a ViewLux (Perkin Elmer) at 5 second exposure/plate. Data were normalized to the uninhibited and AC100 inhibition (no enzyme). To monitor activation, the first column contained a titration of the activator, NCGC00031955-01 (16-point 1:2 dilutions in duplicate starting at 57 uM) and the first 16 rows of column 4 contained 57 uM of NCGC00031955-01.
% is set by controls: 0 for no effect and ±100 for the full control effect; potency is the fitted concentration of half-maximal effect.

Chain of Pyruvate kinase PKM (Homo sapiens) (P14618 whole entry, looked up, canonical isoform): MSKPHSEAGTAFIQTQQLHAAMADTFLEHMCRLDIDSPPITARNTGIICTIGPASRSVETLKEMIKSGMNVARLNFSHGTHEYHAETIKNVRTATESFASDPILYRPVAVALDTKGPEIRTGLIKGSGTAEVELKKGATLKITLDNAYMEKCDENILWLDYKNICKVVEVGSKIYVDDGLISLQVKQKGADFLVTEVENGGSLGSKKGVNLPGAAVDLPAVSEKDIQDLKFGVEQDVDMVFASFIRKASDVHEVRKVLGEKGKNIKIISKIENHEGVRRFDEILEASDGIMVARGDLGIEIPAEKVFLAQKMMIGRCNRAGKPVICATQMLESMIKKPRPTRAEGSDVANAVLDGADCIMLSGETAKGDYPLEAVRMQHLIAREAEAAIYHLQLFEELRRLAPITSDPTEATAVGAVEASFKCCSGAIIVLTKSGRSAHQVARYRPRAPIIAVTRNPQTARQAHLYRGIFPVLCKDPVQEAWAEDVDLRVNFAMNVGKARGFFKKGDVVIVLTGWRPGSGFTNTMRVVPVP

| SMILES | activation | Potency |
| --- | --- | --- |
| Cc1nc2ccccc2c(=O)n1-c1ccc(Cl)cc1Cl | -0.0497% [at 11.5 µM, 0% is enzyme alone, no compound] (inactive) |  |
| CN(C)C(=O)Oc1ccc(NC(=O)N2CCOCC2)cc1 | 1.13% (inactive) |  |
| CCCCn1c(=O)c(C(=O)Nc2ccccc2Cl)c(O)c2ccccc21 | 0.939% (inactive) |  |
| O=c1c2ccccc2nc(-c2ccco2)n1-c1ccc(Br)cn1 | 6.38% (inactive) |  |
| O=c1c2ccccc2nc(/C=C/c2ccco2)n1-c1ccccc1O |  | 3.98 µM (active) |

— PubChem BioAssay AID1631 (National Center for Advancing Translational Sciences (NCATS), 2009)
